Screening results as filed in PubChem.
Methyltransferases – Primary Screen for Target Class Profiling of Small Molecule Inhibitors of Methyltransferases. purified enzyme, MTase-Glo SAH luminescence; active compounds read low. calls only at 40 µM. 25,000 compounds, 3.9% hits. AID 1745853, 2022; call rule not given here
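Each enzyme was assayed with SAM and its substrate. SAH formation detected by MTase-Glo luminescence; single-point 40 uM screen[…].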
The depositor's hits bear a star; i = inactive; + = active, no number; ! = a repeat was not active. Shown is part of a subset that was picked to be rich in hits. % is scaled to controls: 0 for no effect and ±100 for the full control effect.

SMILES	Methyltransferases
CCN(CC)CCNC(=O)CCc1nnc2n(Cc3ccc(Cl)cc3)c(=O)c3ccccc3n12	+
C=C(C)C(=O)O[C@H]1C[C@@](C)(O)C(=O)CC(O)/C(C)=C\[C@H]2OC(=O)C(=C)[C@H]12 (stereo partly drawn)	i
CC(C)c1nc2c(NC(=O)Nc3cccc(Cl)c3)cccn2n1	i
CCOc1ccccc1C(=O)NC1CCN(c2cc(C)cc(C)c2)C1=O (stereo not drawn)	i
CC(=O)Nc1c2n(c3ccccc13)CC(C)(C(=O)NC1CCCCC1)N(Cc1ccccc1)C2=O (stereo not drawn)	i
CC1(C(=O)NC2CCCCCC2)Cn2c(ccc2-c2ccccc2)C(=O)N1Cc1ccccc1F (stereo not drawn)	i
O=C(O)C1=CC(=C(c2ccc(O)c(C(=O)O)c2)c2ccc(O)c(C(=O)O)c2)C=CC1=O	+
CC(C)NC(=O)CCc1nnc2n(Cc3ccc(Cl)cc3)c(=O)c3ccccc3n12	i
c1ccc(N2CCCC(c3nccn3Cc3ccncc3)C2)nc1 (stereo not drawn)	i
CC1(COc2ccc3c(c2)ncn3-c2ccc3cccc(N4CCC(N)CC4)c3n2)COC1	+
CCN1C(=O)c2c(C(=O)NCc3cccc(F)c3)ncn2CC1(C)C(=O)NC1CCCC1 (stereo not drawn)	i
CCOC(=O)c1cc2n(n1)CC(C)(C(=O)NCCC(C)C)N(Cc1ccc(C)cc1)C2=O (stereo not drawn)	i
CCNC(=O)N1CCC(Cc2ccc(C(=O)O)cc2)CC1	i
COc1ccccc1C(=O)N1CCN(c2nccc(Nc3ccccc3Cl)n2)CC1	i
CC1CCC(NC(=O)C2(C)Cn3c(cc4sccc43)C(=O)N2c2ccc(C(C)C)cc2)CC1 (stereo not drawn)	i
CCCNc1ccc2ncc(-c3ccc4[nH]ncc4c3)n2n1	+
CCOCCCNC(=O)c1cc2n(n1)CC(C)(C(=O)NCc1ccc(F)cc1)N(C)C2=O (stereo not drawn)	i
CCC1(CO)CCCN(CCCOc2ccc(C(N)=O)cc2)C1 (stereo not drawn)	i
N[C@@H](Cc1cc(I)c(Oc2ccc(O)c(I)c2)c(I)c1)C(=O)O	+!
CS(=O)(=O)c1cccc(CNc2nc(Nc3ccc4c(c3)CCC(=O)N4)ncc2C(F)(F)F)c1	+
CN1CCC[C@@H]1Cc1c[nH]c2ccc(CCS(=O)(=O)c3ccccc3)cc12	+!
Cc1ccc(CNC(=O)Cn2nc3n(C)c(=O)c4ccc(C(=O)NC5CCCC5)cc4n3c2=O)cc1	i
COc1c(O)cc2c(c1O)[C@@H]1O[C@H](CO)[C@@H](O)[C@H](O)[C@H]1OC2=O	+
COc1ccccc1Nc1ncc2c(n1)CN(C(=O)c1ccnn1C)CCN2	i
COc1ccc(CNC(=O)CCc2nnc3n(Cc4ccccc4)c(=O)c4ccccc4n23)cc1	i
SMILES	Methyltransferases
COc1cccc(CNC(=O)[C@@]23CCCC[C@H]2N(CCc2ccccc2)C(=O)CC3)c1	i
COC(=O)C1=CO[C@@H](O[C@@H]2O[C@H](CO[C@@H]3O[C@H](COC(=O)/C=C/c4ccc(O)cc4)[C@@H](O)[C@H](O)[C@H]3O)[C@@H](O)[C@H](O)[C@H]2O)[C@@H]2C(CO)=CC[C@H]12	i
CCCS(=O)(=O)Nc1ccc(F)c(C(=O)c2c[nH]c3ncc(-c4ccc(Cl)cc4)cc23)c1F	+
C=C1C(=O)OC2/C=C(\C)CC/C=C(\C(=O)O)CC/C=C(\C)CCC12 (stereo not drawn)	i
COCCN1C(=O)N(C)C(=O)C12CCN(CCCOc1ccc(F)cc1)C2 (stereo not drawn)	i
Cc1nc(NC(C)c2nc(-c3cccnc3)no2)c2cccnc2n1 (stereo not drawn)	i
CCCN(CCC)S(=O)(=O)c1cc2[nH]c(=O)[nH]c2cc1C	i
CN1CCN(c2ncnc3c2CN(C2CCCCC2)C(=O)CN3C)CC1	i
C[C@H](/C=C/[C@@]1(O)[C@H](C)CC(=O)CC1(C)C)O[C@@H]1O[C@H](CO[C@@H]2OC[C@@H](O)[C@H](O)[C@H]2O)[C@@H](O)[C@H](O)[C@H]1O	i
Cc1ccc(N2C(=O)c3cc4occc4n3CC2(C)C(=O)NC2CCC(C)CC2)cc1C (stereo not drawn)	i
COc1cc(C(=O)N2CCC(N3CCN(C)CC3)CC2)ccc1Nc1ncc2c(n1)N(C)c1ccccc1C(=O)N2C	i
CN1CCC(C(=O)N2CCC(n3c(=O)[nH]c4ccccc43)CC2)CC1	i
COCCCNC(=O)c1cc2n(n1)CC(C)(C(=O)NC1CCCCC1)N(C)C2=O (stereo not drawn)	i
CC1CCC(NC(=O)CCc2nnc3n(Cc4ccc(F)cc4)c(=O)c4ccccc4n23)CC1 (stereo not drawn)	i
COc1ccc(C(=O)N2CCN(c3cc(-c4cccs4)[nH]n3)CC2)cc1OC	i
COc1cc2c(Oc3ccc(NC(=O)C4(C(=O)Nc5ccc(F)cc5)CC4)cc3F)ccnc2cc1OCCCN1CCOCC1	i
CC1(C)CCCC2(C)C(C(=O)O)=CCC12 (stereo not drawn)	i
COc1ccc(CCNC(=O)CCc2nnc3n(Cc4ccc(C)cc4)c(=O)c4ccccc4n23)cc1OC	i
CC(C)CCN1CCC(O)(c2csc(CN(C)Cc3cccnc3)n2)CC1	i
COc1ccc(N2CCN(C(=O)c3ccc4c(=O)nc5c(-c6ccccc6F)n[nH]n5c4c3)CC2)cc1	i
CCC(NS(=O)(=O)c1cc(-n2cccn2)ccc1OC)C1CC(O)C1 (stereo not drawn)	i
Cc1ccc(Cn2nc3n(Cc4ccccc4)c(=O)c4ccc(C(=O)NC5CCCC5)cc4n3c2=O)cc1	i
O=C(O[C@@H]1O[C@H](CO)[C@@H](O)[C@H](O)[C@H]1O)c1c(O)cc(O)cc1/C=C/c1ccccc1	+
CCN[C@@H]1C[C@H](N)[C@@H](O[C@H]2OC(CN)=CC[C@H]2N)[C@H](O)[C@H]1O[C@H]1OC[C@](C)(O)[C@H](NC)[C@H]1O	i
O=S(=O)(NCc1ccccc1Cl)c1ccc2[nH]c3c(c2c1)CCCC3	i
SMILES	Methyltransferases
C=CCNC(=O)c1cc2n(n1)CC(C)(C(=O)NCc1ccccc1)N(C)C2=O (stereo not drawn)	i
O=C(/C=C/c1ccccc1)OCC1=CC[C@@H]2C(C(=O)O)=CO[C@@H](O[C@@H]3O[C@H](CO)[C@@H](O)[C@H](O)[C@H]3O)[C@H]12	i
Cc1cc(NC(=O)NCCN2CCC(O)(Cc3ccccc3)CC2)c2ccccc2n1	+
CC1(C)CC(=O)c2c(C(F)(F)F)nn(-c3ccc(C(N)=O)c(NC4CCC(OC(=O)CN)CC4)c3)c2C1 (stereo not drawn)	+!
CC(C)(O)c1ccc2c(c1)ncn2-c1cccc(-c2ccccc2C#N)c1	+
CCc1cc2c(cc3n2CC(C)(C(=O)NC2CCCCC2)N(c2cc(Cl)ccc2C)C3=O)s1 (stereo not drawn)	i
Cc1cc2c(cc1CC(=O)c1sccc1S(=O)(=O)Nc1onc(C)c1Cl)OCO2	+!
CC1(C(=O)NC2CCCC2)Cn2c(cc3sccc32)C(=O)N1Cc1cccc(Cl)c1 (stereo not drawn)	i
CC(CNC(=O)CCc1nnc2n(Cc3ccc(Cl)cc3)c(=O)c3ccccc3n12)c1ccccc1 (stereo not drawn)	i
Cn1c(=O)c2ccc(C(=O)NC3CCCC3)cc2n2c(=O)n(CC(=O)Nc3cccc(Cl)c3)nc12	i
O=C(NCCCCN1CCN(c2cccc(Cl)c2Cl)CC1)c1cc2ccccc2s1	i
CC(C)=CC/C=C(/C)[C@H]1CC[C@]2(C)[C@@H]1[C@H](O)CC1[C@@]3(C)CC[C@H](O)C(C)(C)[C@@H]3[C@@H](O[C@@H]3O[C@H](CO)[C@@H](O)[C@H](O)[C@H]3O[C@@H]3O[C@@H](C)[C@H](O)[C@@H](O)[C@H]3O)C[C@]12C (stereo partly drawn)	i
CCOc1ccccc1CN1C(=O)c2cc(C3CC3)nn2CC1(C)C(=O)NC1CCCCCC1 (stereo not drawn)	i
CCOC(=O)C1CCN(c2nc3c(S(=O)(=O)c4ccc(C(C)C)cc4)nnn3c3ccccc23)CC1	i
CCN1CCC(CC(=O)N2CCC(C3CCN(C(=O)NC)CC3)C2)CC1 (stereo not drawn)	i
CCCn1c(=O)c2ccc(Cl)cc2n2c(=O)n(Cc3ccc(F)cc3Cl)nc12	i
CCn1cnnc1CC1CCN(C(=O)c2nccc3ccccc23)C1 (stereo not drawn)	i
